# Source: article PMC11006913
# Numbering of substitutions follows the chain as printed.
# Legend:
# Experiment in all cases: PBM; 200 nM protein, PBS
# Conditions in all cases: dsDNA, one strand shown
# VENTX [1] = target: T1, VENTX (Homo sapiens, UniProt O95231 78-163, R121Q)
# T1 sequence: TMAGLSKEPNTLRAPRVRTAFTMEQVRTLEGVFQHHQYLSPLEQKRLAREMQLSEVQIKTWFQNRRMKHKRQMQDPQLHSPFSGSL
# VENTX [2] = target: T2, VENTX (Homo sapiens, UniProt O95231 78-163, Y115F)
# T2 sequence: T1 sequence with Y38F, Q44R
# HOXB9 [3] = target: HOXB9 (Homo sapiens, UniProt P17482 171-250, T197M)
# Chain of HOXB9 (Homo sapiens, UniProt P17482 171-250, T197M) (P17482 171-250 T197M): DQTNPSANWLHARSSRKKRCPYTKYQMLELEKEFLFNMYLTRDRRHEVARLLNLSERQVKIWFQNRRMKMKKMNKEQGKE
# HOXC9 [4] = target: HOXC9 (Homo sapiens, UniProt P31274 178-260, K195R)
# Chain of HOXC9 (Homo sapiens, UniProt P31274 178-260, K195R) (P31274 178-260 K195R): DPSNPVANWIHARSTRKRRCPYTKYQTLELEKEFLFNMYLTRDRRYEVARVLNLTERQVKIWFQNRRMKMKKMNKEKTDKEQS
# HOXA7 [5] = target: HOXA7 (Homo sapiens, UniProt P31268 116-202)
# Chain of HOXA7 (Homo sapiens, UniProt P31268 116-202) (P31268 116-202): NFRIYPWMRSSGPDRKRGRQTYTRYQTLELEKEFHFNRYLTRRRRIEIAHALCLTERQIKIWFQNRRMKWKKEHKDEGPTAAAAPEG
# HOXC10 [6] = target: HOXC10 (Homo sapiens, UniProt Q9NYD6 254-340)
# Chain of HOXC10 (Homo sapiens, UniProt Q9NYD6 254-340) (Q9NYD6 254-340): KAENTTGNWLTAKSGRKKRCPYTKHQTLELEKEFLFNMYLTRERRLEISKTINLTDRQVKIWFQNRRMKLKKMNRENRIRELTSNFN
# HOXB6 [7] = target: HOXB6 (Homo sapiens, UniProt P17509 132-218, K202E)
# Chain of HOXB6 (Homo sapiens, UniProt P17509 132-218, K202E) (P17509 132-218 K202E): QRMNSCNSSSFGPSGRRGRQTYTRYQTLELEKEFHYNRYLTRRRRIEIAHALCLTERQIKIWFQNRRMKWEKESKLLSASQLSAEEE
# HOXB9 [8] = target: HOXB9 (Homo sapiens, UniProt P17482 171-250)
# Chain of HOXB9 (Homo sapiens, UniProt P17482 171-250) (P17482 171-250): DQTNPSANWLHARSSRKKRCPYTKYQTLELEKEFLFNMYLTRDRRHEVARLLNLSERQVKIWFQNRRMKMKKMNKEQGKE
# HOXC9 [9] = target: HOXC9 (Homo sapiens, UniProt P31274 178-260)
# Chain of HOXC9 (Homo sapiens, UniProt P31274 178-260) (P31274 178-260): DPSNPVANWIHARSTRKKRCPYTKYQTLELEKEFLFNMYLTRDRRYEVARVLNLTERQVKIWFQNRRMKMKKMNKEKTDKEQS
# MSX2 [10] = target: MSX2 (Homo sapiens, UniProt P35548 130-214, R199I)
# Chain of MSX2 (Homo sapiens, UniProt P35548 130-214, R199I) (P35548 130-214 R199I): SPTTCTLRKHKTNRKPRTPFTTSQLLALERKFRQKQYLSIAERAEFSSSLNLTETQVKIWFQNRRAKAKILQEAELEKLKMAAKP
# HOXD13 [11] = target: HOXD13 (Homo sapiens, UniProt P35453 263-343, T313R)
# Chain of HOXD13 (Homo sapiens, UniProt P35453 263-343, T313R) (P35453 263-343 T313R): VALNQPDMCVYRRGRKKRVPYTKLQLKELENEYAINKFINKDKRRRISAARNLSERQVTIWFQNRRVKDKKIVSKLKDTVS
# HOXC9 [12] = target: HOXC9 (Homo sapiens, UniProt P31274 178-260, R193K)
# Chain of HOXC9 (Homo sapiens, UniProt P31274 178-260, R193K) (P31274 178-260 R193K): as the sequence (P31274 178-260) above, with R16K counted along it
# HOXC10 [13] = target: HOXC10 (Homo sapiens, UniProt Q9NYD6 254-340, K271E)
# Chain of HOXC10 (Homo sapiens, UniProt Q9NYD6 254-340, K271E) (Q9NYD6 254-340 K271E): as the sequence (Q9NYD6 254-340) above, with K18E counted along it
# MSX2 [14] = target: MSX2 (Homo sapiens, UniProt P35548 130-214)
# Chain of MSX2 (Homo sapiens, UniProt P35548 130-214) (P35548 130-214): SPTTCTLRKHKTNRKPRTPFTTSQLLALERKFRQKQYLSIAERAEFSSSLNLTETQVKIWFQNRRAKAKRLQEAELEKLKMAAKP
# HOXB9 [15] = target: HOXB9 (Homo sapiens, UniProt P17482 171-250, R186Q)
# Chain of HOXB9 (Homo sapiens, UniProt P17482 171-250, R186Q) (P17482 171-250 R186Q): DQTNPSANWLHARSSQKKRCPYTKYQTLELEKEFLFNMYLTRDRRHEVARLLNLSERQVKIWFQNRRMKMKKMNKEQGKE
# HOXC9 [16] = target: HOXC9 (Homo sapiens, UniProt P31274 178-260, R222W)
# Chain of HOXC9 (Homo sapiens, UniProt P31274 178-260, R222W) (P31274 178-260 R222W): as the sequence (P31274 178-260) above, with R45W counted along it
# MSX2 [17] = target: MSX2 (Homo sapiens, UniProt P35548 130-214, F161Y)
# Chain of MSX2 (Homo sapiens, UniProt P35548 130-214, F161Y) (P35548 130-214 F161Y): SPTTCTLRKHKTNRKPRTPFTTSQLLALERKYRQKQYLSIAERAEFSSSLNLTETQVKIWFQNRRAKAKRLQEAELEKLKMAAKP
# HOXA7 [18] = target: HOXA7 (Homo sapiens, UniProt P31268 116-202, W177C)
# Chain of HOXA7 (Homo sapiens, UniProt P31268 116-202, W177C) (P31268 116-202 W177C): as the sequence (P31268 116-202) above, with W62C counted along it
# HOXB6 [19] = target: HOXB6 (Homo sapiens, UniProt P17509 132-218)
# Chain of HOXB6 (Homo sapiens, UniProt P17509 132-218) (P17509 132-218): as the sequence (P17509 132-218 K202E) above, with E71K counted along it
# HOXA4 [20] = target: HOXA4 (Homo sapiens, UniProt Q00056 201-287, W262R)
# Chain of HOXA4 (Homo sapiens, UniProt Q00056 201-287, W262R) (Q00056 201-287 W262R): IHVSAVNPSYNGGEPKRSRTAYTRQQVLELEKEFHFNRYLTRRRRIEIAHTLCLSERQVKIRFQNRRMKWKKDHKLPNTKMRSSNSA
# HOXA4 [21] = target: HOXA4 (Homo sapiens, UniProt Q00056 201-287, R217L)
# Chain of HOXA4 (Homo sapiens, UniProt Q00056 201-287, R217L) (Q00056 201-287 R217L): as the sequence (Q00056 201-287 W262R) above, with R17L, R62W counted along it
# HOXA4 [22] = target: HOXA4 (Homo sapiens, UniProt Q00056 201-287)
# Chain of HOXA4 (Homo sapiens, UniProt Q00056 201-287) (Q00056 201-287): as the sequence (Q00056 201-287 W262R) above, with R62W counted along it
# HOXA4 [23] = target: HOXA4 (Homo sapiens, UniProt Q00056 201-287, W262F)
# Chain of HOXA4 (Homo sapiens, UniProt Q00056 201-287, W262F) (Q00056 201-287 W262F): as the sequence (Q00056 201-287 W262R) above, with R62F counted along it
# HOXD13 [24] = target: HOXD13 (Homo sapiens, UniProt P35453 263-343)
# Chain of HOXD13 (Homo sapiens, UniProt P35453 263-343) (P35453 263-343): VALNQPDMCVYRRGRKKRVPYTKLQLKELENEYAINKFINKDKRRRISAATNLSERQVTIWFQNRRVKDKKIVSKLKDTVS
# HOXD13 [25] = target: HOXD13 (Homo sapiens, UniProt P35453 263-343, T313A)
# Chain of HOXD13 (Homo sapiens, UniProt P35453 263-343, T313A) (P35453 263-343 T313A): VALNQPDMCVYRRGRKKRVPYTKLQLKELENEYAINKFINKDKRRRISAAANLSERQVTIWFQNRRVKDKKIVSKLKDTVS
# PAX4 = target: T3, PAX4 (Homo sapiens, UniProt O43316 9-242, R200K)
# T3 sequence: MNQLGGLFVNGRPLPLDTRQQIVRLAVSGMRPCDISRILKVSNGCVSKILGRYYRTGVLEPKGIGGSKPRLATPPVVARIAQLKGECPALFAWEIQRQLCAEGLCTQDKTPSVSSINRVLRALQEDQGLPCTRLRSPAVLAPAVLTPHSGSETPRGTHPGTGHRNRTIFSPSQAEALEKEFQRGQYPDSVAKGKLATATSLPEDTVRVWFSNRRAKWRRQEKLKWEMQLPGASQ
# HOXB4 = HOXB4 (Homo sapiens, UniProt P17483 148-234, V174I)
# Chain of HOXB4 (P17483 148-234 V174I): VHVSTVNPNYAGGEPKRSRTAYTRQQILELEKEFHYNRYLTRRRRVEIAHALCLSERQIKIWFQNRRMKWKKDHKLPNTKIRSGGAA
# ALX4 = ALX4 (Homo sapiens, UniProt Q9H161 200-286, Q225E)
# Chain of ALX4 (Q9H161 200-286 Q225E): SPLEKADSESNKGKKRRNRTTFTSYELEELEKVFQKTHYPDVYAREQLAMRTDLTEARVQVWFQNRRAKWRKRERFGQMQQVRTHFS
sequence,measurement,setting,value
TAATCGGA,binding signal,VENTX [1],"10.4 upbm affinity estimate (log intensity, higher = more binding, comparable within an allelic series)"
same,binding signal,VENTX [2],"10.6 upbm affinity estimate (log intensity, higher = more binding, comparable within an allelic series)"
ATTTAATG,binding signal,HOXB9 [3],"10.2 upbm affinity estimate (log intensity, higher = more binding, comparable within an allelic series)"
same,binding signal,HOXC9 [4],"13.1 upbm affinity estimate (log intensity, higher = more binding, comparable within an allelic series)"
same,binding signal,HOXA7 [5],"11.3 upbm affinity estimate (log intensity, higher = more binding, comparable within an allelic series)"
same,binding signal,HOXC10 [6],"12.4 upbm affinity estimate (log intensity, higher = more binding, comparable within an allelic series)"
same,binding signal,HOXB6 [7],"10.1 upbm affinity estimate (log intensity, higher = more binding, comparable within an allelic series)"
same,binding signal,HOXB9 [8],"12.3 upbm affinity estimate (log intensity, higher = more binding, comparable within an allelic series)"
same,binding signal,HOXC9 [9],"13 upbm affinity estimate (log intensity, higher = more binding, comparable within an allelic series)"
same,binding signal,MSX2 [10],"11.4 upbm affinity estimate (log intensity, higher = more binding, comparable within an allelic series)"
same,binding signal,HOXD13 [11],"10.7 upbm affinity estimate (log intensity, higher = more binding, comparable within an allelic series)"
same,binding signal,HOXC9 [12],"13 upbm affinity estimate (log intensity, higher = more binding, comparable within an allelic series)"
same,binding signal,HOXC10 [13],"12.2 upbm affinity estimate (log intensity, higher = more binding, comparable within an allelic series)"
same,binding signal,MSX2 [14],"12.2 upbm affinity estimate (log intensity, higher = more binding, comparable within an allelic series)"
same,binding signal,HOXB9 [15],"12.1 upbm affinity estimate (log intensity, higher = more binding, comparable within an allelic series)"
same,binding signal,HOXC9 [16],"11.2 upbm affinity estimate (log intensity, higher = more binding, comparable within an allelic series)"
same,binding signal,MSX2 [17],"12 upbm affinity estimate (log intensity, higher = more binding, comparable within an allelic series)"
same,binding signal,HOXA7 [18],"8.91 upbm affinity estimate (log intensity, higher = more binding, comparable within an allelic series)"
same,binding signal,HOXB6 [19],"11.9 upbm affinity estimate (log intensity, higher = more binding, comparable within an allelic series)"
GGGATCCC,binding signal,HOXB9 [3],"8.56 upbm affinity estimate (log intensity, higher = more binding, comparable within an allelic series)"
same,binding signal,HOXA4 [20],"9.85 upbm affinity estimate (log intensity, higher = more binding, comparable within an allelic series)"
same,binding signal,HOXC9 [4],"9.54 upbm affinity estimate (log intensity, higher = more binding, comparable within an allelic series)"
same,binding signal,HOXB6 [7],"9.02 upbm affinity estimate (log intensity, higher = more binding, comparable within an allelic series)"
same,binding signal,HOXA4 [21],"9.68 upbm affinity estimate (log intensity, higher = more binding, comparable within an allelic series)"
same,binding signal,HOXB9 [8],"8.21 upbm affinity estimate (log intensity, higher = more binding, comparable within an allelic series)"
same,binding signal,HOXC9 [9],"9.51 upbm affinity estimate (log intensity, higher = more binding, comparable within an allelic series)"
same,binding signal,HOXC9 [12],"9.56 upbm affinity estimate (log intensity, higher = more binding, comparable within an allelic series)"
same,binding signal,HOXA4 [22],"9.71 upbm affinity estimate (log intensity, higher = more binding, comparable within an allelic series)"
same,binding signal,HOXB9 [15],"8.25 upbm affinity estimate (log intensity, higher = more binding, comparable within an allelic series)"
same,binding signal,HOXC9 [16],"9.68 upbm affinity estimate (log intensity, higher = more binding, comparable within an allelic series)"
same,binding signal,HOXA4 [23],"9.89 upbm affinity estimate (log intensity, higher = more binding, comparable within an allelic series)"
same,binding signal,HOXB6 [19],"9.02 upbm affinity estimate (log intensity, higher = more binding, comparable within an allelic series)"
CCCATAAA,binding signal,HOXB9 [3],"9.63 upbm affinity estimate (log intensity, higher = more binding, comparable within an allelic series)"
same,binding signal,HOXC9 [4],"12.8 upbm affinity estimate (log intensity, higher = more binding, comparable within an allelic series)"
same,binding signal,HOXA7 [5],"10.4 upbm affinity estimate (log intensity, higher = more binding, comparable within an allelic series)"
same,binding signal,HOXC10 [6],"12.5 upbm affinity estimate (log intensity, higher = more binding, comparable within an allelic series)"
same,binding signal,HOXB9 [8],"12.2 upbm affinity estimate (log intensity, higher = more binding, comparable within an allelic series)"
same,binding signal,HOXC9 [9],"13 upbm affinity estimate (log intensity, higher = more binding, comparable within an allelic series)"
same,binding signal,HOXD13 [11],"11 upbm affinity estimate (log intensity, higher = more binding, comparable within an allelic series)"
same,binding signal,HOXC9 [12],"12.8 upbm affinity estimate (log intensity, higher = more binding, comparable within an allelic series)"
same,binding signal,HOXD13 [24],"12.3 upbm affinity estimate (log intensity, higher = more binding, comparable within an allelic series)"
same,binding signal,HOXC10 [13],"11.9 upbm affinity estimate (log intensity, higher = more binding, comparable within an allelic series)"
same,binding signal,HOXD13 [25],"12 upbm affinity estimate (log intensity, higher = more binding, comparable within an allelic series)"
same,binding signal,HOXB9 [15],"12 upbm affinity estimate (log intensity, higher = more binding, comparable within an allelic series)"
same,binding signal,HOXC9 [16],"11.2 upbm affinity estimate (log intensity, higher = more binding, comparable within an allelic series)"
same,binding signal,HOXA7 [18],"8.63 upbm affinity estimate (log intensity, higher = more binding, comparable within an allelic series)"
CTAACGAG,binding signal,VENTX [1],"10.2 upbm affinity estimate (log intensity, higher = more binding, comparable within an allelic series)"
same,binding signal,HOXC9 [9],"10.9 upbm affinity estimate (log intensity, higher = more binding, comparable within an allelic series)"
same,binding signal,HOXC9 [12],"10.8 upbm affinity estimate (log intensity, higher = more binding, comparable within an allelic series)"
same,binding signal,HOXC9 [16],"10.1 upbm affinity estimate (log intensity, higher = more binding, comparable within an allelic series)"
CATTAATA,binding signal,HOXB9 [3],"10.2 upbm affinity estimate (log intensity, higher = more binding, comparable within an allelic series)"
same,binding signal,HOXC9 [4],"12.7 upbm affinity estimate (log intensity, higher = more binding, comparable within an allelic series)"
same,binding signal,HOXA7 [5],"11.5 upbm affinity estimate (log intensity, higher = more binding, comparable within an allelic series)"
same,binding signal,HOXC10 [6],"12.2 upbm affinity estimate (log intensity, higher = more binding, comparable within an allelic series)"
same,binding signal,PAX4,"11.6 upbm affinity estimate (log intensity, higher = more binding, comparable within an allelic series)"
same,binding signal,HOXB6 [7],"10.1 upbm affinity estimate (log intensity, higher = more binding, comparable within an allelic series)"
same,binding signal,HOXB9 [8],"12 upbm affinity estimate (log intensity, higher = more binding, comparable within an allelic series)"
same,binding signal,HOXB4,"13.6 upbm affinity estimate (log intensity, higher = more binding, comparable within an allelic series)"
same,binding signal,HOXC9 [9],"12.6 upbm affinity estimate (log intensity, higher = more binding, comparable within an allelic series)"
same,binding signal,HOXC9 [12],"12.6 upbm affinity estimate (log intensity, higher = more binding, comparable within an allelic series)"
same,binding signal,HOXC10 [13],"11.9 upbm affinity estimate (log intensity, higher = more binding, comparable within an allelic series)"
same,binding signal,HOXB9 [15],"11.7 upbm affinity estimate (log intensity, higher = more binding, comparable within an allelic series)"
same,binding signal,HOXC9 [16],"11.1 upbm affinity estimate (log intensity, higher = more binding, comparable within an allelic series)"
same,binding signal,HOXA7 [18],"9 upbm affinity estimate (log intensity, higher = more binding, comparable within an allelic series)"
same,binding signal,HOXB6 [19],"11.9 upbm affinity estimate (log intensity, higher = more binding, comparable within an allelic series)"
TAATAAAA,binding signal,HOXB9 [3],"10.1 upbm affinity estimate (log intensity, higher = more binding, comparable within an allelic series)"
same,binding signal,HOXC9 [4],"13.2 upbm affinity estimate (log intensity, higher = more binding, comparable within an allelic series)"
same,binding signal,HOXC10 [6],"13 upbm affinity estimate (log intensity, higher = more binding, comparable within an allelic series)"
same,binding signal,ALX4,"11.8 upbm affinity estimate (log intensity, higher = more binding, comparable within an allelic series)"
same,binding signal,HOXB9 [8],"12.6 upbm affinity estimate (log intensity, higher = more binding, comparable within an allelic series)"
same,binding signal,HOXC9 [9],"13.2 upbm affinity estimate (log intensity, higher = more binding, comparable within an allelic series)"
same,binding signal,HOXD13 [11],"11.1 upbm affinity estimate (log intensity, higher = more binding, comparable within an allelic series)"
same,binding signal,HOXC9 [12],"13.1 upbm affinity estimate (log intensity, higher = more binding, comparable within an allelic series)"
same,binding signal,HOXD13 [24],"12.1 upbm affinity estimate (log intensity, higher = more binding, comparable within an allelic series)"
same,binding signal,HOXC10 [13],"12.5 upbm affinity estimate (log intensity, higher = more binding, comparable within an allelic series)"
same,binding signal,HOXD13 [25],"12.1 upbm affinity estimate (log intensity, higher = more binding, comparable within an allelic series)"
same,binding signal,HOXB9 [15],"12.2 upbm affinity estimate (log intensity, higher = more binding, comparable within an allelic series)"
same,binding signal,HOXC9 [16],"11.7 upbm affinity estimate (log intensity, higher = more binding, comparable within an allelic series)"
